This passage reports outcome, Potency and max activation results from PubChem BioAssay (Tox21).

Inconclusive results are not listed. The source holds several records for some structures; these can differ, active in one and inactive in another. The source made the active and inactive calls. Unless noted, calls come from the whole dose curve; as a rule, active = well fitted curve in the direction sought with a large enough effect in the repeat runs; inconclusive = weak or mixed curves; inactive = no such curve, though single readings can be large; an effect the other way counts as inactive or inconclusive.

Assay [1] deals with Thyrotropin-releasing hormone receptor (Homo sapiens) (UniProt P34981). The assay can be described thus: qHTS assay to identify small molecule agonists of the thyrotropin-releasing hormone receptor (TRHR) signaling pathway (AID 1346891; calls by dose curve;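 note: HEK293 cells expressing TRHR with calcium dye readout; series mostly up to about 58 µM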). In short, it runs like this: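 Cells: TRHR-Hek293, seeded and incubated 18 h. Dye loading: 2 h at 37 °C. Compound added from DMSO stock by pin tool. Read-out: kinetic calcium fluorescence over 3 min.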
Thyrotropin-releasing hormone receptor (Homo sapiens), sequence (P34981 whole entry, looked up): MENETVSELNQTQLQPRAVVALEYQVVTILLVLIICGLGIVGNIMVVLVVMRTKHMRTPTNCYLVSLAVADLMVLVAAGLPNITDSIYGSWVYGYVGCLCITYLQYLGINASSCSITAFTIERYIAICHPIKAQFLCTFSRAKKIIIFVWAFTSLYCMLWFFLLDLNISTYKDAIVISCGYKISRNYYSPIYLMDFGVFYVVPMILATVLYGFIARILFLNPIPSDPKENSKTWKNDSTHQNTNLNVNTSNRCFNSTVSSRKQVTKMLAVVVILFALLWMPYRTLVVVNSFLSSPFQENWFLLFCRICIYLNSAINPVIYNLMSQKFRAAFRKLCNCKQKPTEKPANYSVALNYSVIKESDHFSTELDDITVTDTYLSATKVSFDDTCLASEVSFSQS

A short description of assay [2]: Human pregnane X receptor (PXR) small molecule agonists, qHTS cell viability counter screen (AID 1346977). Note: nearly all actives have a fitted effect of over 50% in size. In short, it runs like this: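 Cytotoxicity counter screen run in the same wells as the PXR luciferase assay, using PXR-Luc HepG2 cells in charcoal-stripped serum medium. Viability: CellTiter-Fluor fluorescence after 24hr compound treatment.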
Background: qHTS replaces the single test concentration by a dilution series.

Assay [3] in a line: Caspase-3/7 induction in HepG2 cells by small molecules, qHTS assay (AID 1346978). Note: nearly all actives have a fitted effect of over 15% in size. In short, it runs like this:
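Wild-type HepG2 cells (2,000/well) were settled 5 h at 37 C, 5% CO2, then exposed to compounds in DMSO for 17 h. Caspase-3/7 activity was read by luminescence 30 min after adding Caspase-Glo 3/7 reagent at room temperature.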

A short description of assay [4]: Caspase-3/7 induction in CHO-K1 cells by small molecules, qHTS assay (AID 1346980). Note: nearly all actives have a fitted effect of over 15% in size. The procedure, abridged:
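Wild-type cells were seeded at 1,500 per well and settled 5 hr at 37 C, 5% CO2, then exposed to DMSO-dissolved compounds for 17 hr. Caspase-Glo 3/7 reagent was added, and luminescence was read after 30min at room temperature.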

Assay [5] can be described thus: Caspase-3/7 induction in HepG2 cells by small molecules, qHTS cell viability counter screen (AID 1346981). Note: series mostly up to about 92 µM; nearly all actives have a fitted effect of over 30% in size. In short, it runs like this: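 HepG2, WT, 2,000 cells/well; 5 hr pre-incubation 37 C/5% CO2; compound pin-transferred from DMSO; 16 hr exposure; CellTiter-Fluor, 1 hr; fluorescence read.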
The target in assay [6] is Nuclear receptor subfamily 1 group I member 2 (Homo sapiens) (UniProt O75469). Kind of assay: Human pregnane X receptor (PXR) small molecule agonists, qHTS assay (AID 1346982). Note: nearly all actives have a fitted effect of over 35% in size. Note: potency is the fitted concentration of half-maximal effect. In short, it runs like this:
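Luciferase signal from ONE-Glo (30 min, room temperature) measured activation of hPXR-driven CYP3A4 reporter expression in PXR-Luc HepG2 cells treated with compounds for 24 hr at 37 C.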

Assay [7] has as its target Acetylcholinesterase (Homo sapiens) (UniProt P22303). Kind of assay: Acetylcholinesterase (AChE) small molecule antagonists: colormetric cell-based qHTS assay (AID 1347395; calls by dose curve; note: nearly all actives have a fitted effect of over 30% in size). In short, it runs like this: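 Cells (SH-SY5Y, 2,000 per well) are seeded and left overnight at 37 C. Compound is added for 30 min, then DTNB and acetylthiocholine for a further 90 min at 37 C before absorbance-based thiocholine detection.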

Assay [8] has the same target. The assay can be described thus: Acetylcholinesterase (AChE) small molecule antagonists: fluorescence cell-based qHTS assay (AID 1347398; calls by dose curve; note: nearly all actives have a fitted effect of over 50% in size). The settings on record: Potency: AChE activity; outcome: AChE activity. The procedure, abridged:
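Human SH-SY5Y cells were plated overnight at 37 C, exposed to compound for 30 min at 37 C, 5% CO2, then given acetylthiocholine plus Thiolite Green for 40 min at room temperature; thiocholine fluorescence (Ex/Em 490/520 nm) reports endogenous AChE activity.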

Assay [9] concerns the target Cytochrome P450 2D6 (Homo sapiens) (UniProt P10635). The assay can be described thus: Cytochrome P450 Family 2 Subfamily D Member 6 (CYP2D6) small molecule antagonists: luciferase reporter qHTS assay (AID 1671196). Note: nearly all actives have a fitted effect of over 50% in size. Note: potency is the fitted concentration of half-maximal effect. The procedure, abridged:
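Read-out is luminescence from luciferin formed by CYP2D6 turnover of a proluciferin substrate, recorded as relative luminescence units. Reactions ran 1 h at room temperature after NADPH regeneration solution was added.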
Background: In a reporter assay the amount or activity of a reporter protein is the signal.

In assay [10] the target is Cytochrome P450 2C9 (Homo sapiens) (UniProt P11712). The assay can be described thus: Cytochrome P450 Family 2 Subfamily C Member 9 (CYP2C9) small molecule antagonists: luciferase reporter qHTS assay (AID 1671198). Note: nearly all actives have a fitted effect of over 50% in size. Note: potency is the fitted concentration of half-maximal effect. In short, it runs like this:
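CYP2C9 activity was measured with a P450-Glo proluciferin substrate. Enzyme–substrate mix was held with compound for 10 min at room temperature, then NADPH regeneration solution was added for 1 h at 37C. Luciferin product was read as luminescence.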

In assay [11] the target is Voltage-gated inwardly rectifying potassium channel KCNH2 (Homo sapiens) (UniProt Q12809). Kind of assay: Human Ether-a-go-go-Related Gene (hERG) channel small molecule antagonists: fluorescence cell-based qHTS assay (AID 1671200). In short, it runs like this: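 Fluorescence at 540 nm emission (480 nm excitation) was recorded kinetically for 2 min at 1-second intervals once the thallium-containing stimulus reached cells previously loaded with FluxOR II dye.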
Voltage-gated inwardly rectifying potassium channel KCNH2 (Homo sapiens), sequence (Q12809 whole entry, looked up): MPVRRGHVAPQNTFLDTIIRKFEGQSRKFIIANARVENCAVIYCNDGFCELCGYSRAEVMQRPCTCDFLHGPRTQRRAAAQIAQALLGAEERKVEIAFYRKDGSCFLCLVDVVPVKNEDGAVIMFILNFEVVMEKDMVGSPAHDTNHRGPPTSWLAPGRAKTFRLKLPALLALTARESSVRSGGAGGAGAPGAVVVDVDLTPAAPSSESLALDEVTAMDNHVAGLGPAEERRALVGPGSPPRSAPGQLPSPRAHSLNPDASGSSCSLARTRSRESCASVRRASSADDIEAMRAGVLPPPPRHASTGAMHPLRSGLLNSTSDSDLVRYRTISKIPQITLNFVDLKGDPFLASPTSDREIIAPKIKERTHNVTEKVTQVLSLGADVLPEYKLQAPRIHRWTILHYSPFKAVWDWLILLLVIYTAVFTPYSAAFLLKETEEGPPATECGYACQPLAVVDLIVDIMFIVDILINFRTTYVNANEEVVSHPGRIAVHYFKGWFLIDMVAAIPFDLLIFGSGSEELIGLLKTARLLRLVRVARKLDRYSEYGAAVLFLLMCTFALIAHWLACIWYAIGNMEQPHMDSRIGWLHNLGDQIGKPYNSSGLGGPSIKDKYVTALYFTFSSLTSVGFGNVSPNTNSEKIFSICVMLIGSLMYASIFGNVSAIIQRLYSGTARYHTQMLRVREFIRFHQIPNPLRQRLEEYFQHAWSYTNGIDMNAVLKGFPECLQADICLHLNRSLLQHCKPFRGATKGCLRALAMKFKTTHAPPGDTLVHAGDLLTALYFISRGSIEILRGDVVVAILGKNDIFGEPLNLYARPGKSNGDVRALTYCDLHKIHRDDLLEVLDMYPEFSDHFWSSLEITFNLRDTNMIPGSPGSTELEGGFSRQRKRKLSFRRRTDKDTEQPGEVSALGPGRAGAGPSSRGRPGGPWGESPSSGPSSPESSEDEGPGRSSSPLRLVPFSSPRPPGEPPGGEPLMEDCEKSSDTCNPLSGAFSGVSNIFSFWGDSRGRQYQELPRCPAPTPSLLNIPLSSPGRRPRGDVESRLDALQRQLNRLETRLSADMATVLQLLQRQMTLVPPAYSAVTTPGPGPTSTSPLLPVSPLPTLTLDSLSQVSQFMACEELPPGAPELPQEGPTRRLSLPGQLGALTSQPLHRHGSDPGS
For orientation: The hERG channel carries a current that helps repolarise heart muscle cells.

Assay [12] concerns the target Cytochrome P450 3A4 (Homo sapiens) (UniProt P08684). The assay can be described thus: Cytochrome P450 Family 3 Subfamily A Member 4 (CYP3A4) small molecule antagonists: luciferase reporter qHTS assay (AID 1671201). In short, it runs like this: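 qHTS, 1536-well. CYP3A4 + proluciferin substrate, cpd 10 min RT → NADPH regen 1 h RT → detection reagent 20 min → luminescence (RLU). Ketoconazole positive control.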

In assay [13] the target is Acetylcholinesterase (Homo sapiens) (UniProt P22303). The assay can be described thus: Acetylcholinesterase (AChE) small molecule antagonists: enzyme-based qHTS assay (AID 1347397; calls by dose curve; note: nearly all actives have a fitted effect of over 55% in size). The settings on record: Potency: AChE enzyme activity inhibition; outcome: AChE enzyme activity inhibition. The procedure, abridged:
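Recombinant human AChE, dispensed at 50 mU/mL, was preincubated with Tox21 10K compounds or DMSO vehicle for 30 min at room temperature. DTNB plus acetylthiocholine was then added, and thiocholine was measured colorimetrically after a further 10 min.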

Assay [14] can be described thus: Caspase-3/7 induction in CHO-K1 cells by small molecules, qHTS cell viability counter screen (AID 1346979). Note: nearly all actives have a fitted effect of over 35% in size. In short, it runs like this: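 Cytotoxicity counter screen run in parallel with the caspase-3/7 assay: CHO-K1 cells, 16hr compound treatment at 37C, then CellTiter-Fluor for 1hr before fluorescence reading.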
Assay [15] has as its target Nuclear receptor subfamily 1 group I member 2 (Rattus norvegicus) (UniProt Q9R1A7). The assay can be described thus: Rat pregnane X receptor (rPXR) activation by small molecules, qHTS assay (AID 1346983). Note: nearly all actives have a fitted effect of over 20% in size. To be noted: rPXR luciferase reporter cells, One-Glo luminescence, 24 h; stronger effect = higher value. In short, it runs like this: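 Cell-based rPXR luciferase reporter assay, 2,000 cells per well, rested 5hr at 37 C before compound addition in DMSO, then 24 hr at 37 C. One-Glo reagent was added and luminescence read after 30 min at room temperature.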

For assay [16], the target named is Nuclear receptor subfamily 1 group I member 2 (Homo sapiens) (UniProt O75469). Kind of assay: Human pregnane X receptor (PXR) activation by small molecules, qHTS assay (AID 1346985). Note: nearly all actives have a fitted effect of over 40% in size. In short, it runs like this:
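DPX-2 cells (HepG2 co-transfected with a PXR response element and a CYP3A4-promoter luciferase construct) were seeded at 2,000 per well, rested 5 hr at 37C, then exposed to DMSO-dissolved compounds for 24 hr. Activation was read as luciferase luminescence.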

The target in assay [17] is Cytochrome P450 2C19 (Homo sapiens) (UniProt P33261). The assay can be described thus: Cytochrome P450 Family 2 Subfamily C Member 19 (CYP2C19) small molecule antagonists: luciferase reporter qHTS assay (AID 1671197). Note: nearly all actives have a fitted effect of over 65% in size. Note: potency is the fitted concentration of half-maximal effect. The procedure, abridged: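 Compounds were tested on CYP2C19 activity via proluciferin conversion to luciferin. The 37C, 1 h reaction followed NADPH addition; detection reagent stopped it.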
Cytochrome P450 2C19 (Homo sapiens), sequence (P33261 whole entry, looked up): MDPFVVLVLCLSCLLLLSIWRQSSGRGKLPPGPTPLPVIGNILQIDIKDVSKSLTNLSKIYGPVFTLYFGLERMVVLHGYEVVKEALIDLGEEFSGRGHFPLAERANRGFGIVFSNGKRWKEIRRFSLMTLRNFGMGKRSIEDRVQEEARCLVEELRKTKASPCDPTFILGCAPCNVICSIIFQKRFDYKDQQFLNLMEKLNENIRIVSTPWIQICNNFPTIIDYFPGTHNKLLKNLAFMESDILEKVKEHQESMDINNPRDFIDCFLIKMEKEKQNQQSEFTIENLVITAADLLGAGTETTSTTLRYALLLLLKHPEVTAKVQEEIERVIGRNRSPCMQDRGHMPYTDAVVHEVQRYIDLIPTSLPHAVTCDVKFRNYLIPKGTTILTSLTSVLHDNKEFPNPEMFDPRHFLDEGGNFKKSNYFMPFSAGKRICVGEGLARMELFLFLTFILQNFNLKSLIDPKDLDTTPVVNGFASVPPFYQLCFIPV

The target in assay [18] is Cytochrome P450 1A2 (Homo sapiens) (UniProt P05177). The assay can be described thus: Cytochrome P450 Family 1 Subfamily A Member 2 (CYP1A2) small molecule antagonists: luciferase reporter qHTS assay (AID 1671199). Note: nearly all actives have a fitted effect of over 50% in size. Note: potency is the fitted concentration of half-maximal effect. The procedure, abridged:
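P450-Glo CYP1A2, 1536-well qHTS: enzyme/proluciferin substrate + cpd (DMSO), 10 min RT; NADPH regen, 1 h RT; detection reagent, 20 min; luminescence, RLU.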

The target in assay [19] is Acetylcholinesterase (Homo sapiens) (UniProt P22303). The assay can be described thus: Acetylcholinesterase (AChE) small molecule antagonists: enzyme-based qHTS assay with human liver microsomes (AID 1347399; calls by dose curve; note: nearly all actives have a fitted effect of over 60% in size). The settings on record: Potency: qHTS inhibition; outcome: qHTS inhibition. The procedure, abridged: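 Recombinant human AChE (50 mU/mL in the enzyme mix) and human liver microsomes (0.25 mg/mL final) were preincubated with compound and NADPH (0.25 mg/mL final) for 30 min at 37 C. Acetylthiocholine/DTNB was then added; thiocholine was read colorimetrically after 10 min at room temperature.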
% is set by controls: 0 for no effect and ±100 for the full control effect.

Cytochrome P450 2D6 (Homo sapiens), sequence (P10635 whole entry, looked up): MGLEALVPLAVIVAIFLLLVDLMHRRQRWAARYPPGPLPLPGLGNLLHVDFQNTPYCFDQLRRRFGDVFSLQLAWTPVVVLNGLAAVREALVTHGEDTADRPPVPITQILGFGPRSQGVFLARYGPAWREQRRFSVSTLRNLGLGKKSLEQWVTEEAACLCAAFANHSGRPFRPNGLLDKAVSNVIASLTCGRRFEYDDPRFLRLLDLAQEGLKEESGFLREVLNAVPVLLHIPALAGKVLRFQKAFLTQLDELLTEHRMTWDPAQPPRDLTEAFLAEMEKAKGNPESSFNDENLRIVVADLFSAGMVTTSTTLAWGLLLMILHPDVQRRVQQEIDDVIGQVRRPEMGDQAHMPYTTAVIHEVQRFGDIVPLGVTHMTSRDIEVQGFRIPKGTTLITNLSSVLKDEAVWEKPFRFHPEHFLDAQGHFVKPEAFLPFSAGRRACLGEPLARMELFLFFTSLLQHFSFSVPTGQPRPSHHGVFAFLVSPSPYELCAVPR
Cytochrome P450 3A4 (Homo sapiens), sequence (P08684 whole entry, looked up): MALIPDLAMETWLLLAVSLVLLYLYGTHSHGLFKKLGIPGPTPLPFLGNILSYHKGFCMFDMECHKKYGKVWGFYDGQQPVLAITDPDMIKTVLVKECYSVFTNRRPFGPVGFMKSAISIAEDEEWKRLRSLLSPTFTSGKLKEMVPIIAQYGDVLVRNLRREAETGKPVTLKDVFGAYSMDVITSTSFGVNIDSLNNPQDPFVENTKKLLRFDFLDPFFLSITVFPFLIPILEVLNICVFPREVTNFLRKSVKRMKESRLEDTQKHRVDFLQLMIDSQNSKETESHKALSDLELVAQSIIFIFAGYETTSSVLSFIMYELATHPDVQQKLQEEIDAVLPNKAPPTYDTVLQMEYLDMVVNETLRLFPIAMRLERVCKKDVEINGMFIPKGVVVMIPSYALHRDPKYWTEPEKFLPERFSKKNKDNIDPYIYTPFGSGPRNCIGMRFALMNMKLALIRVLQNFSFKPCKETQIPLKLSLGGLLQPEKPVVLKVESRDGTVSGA
Cytochrome P450 2C9 (Homo sapiens), sequence (P11712 whole entry, looked up): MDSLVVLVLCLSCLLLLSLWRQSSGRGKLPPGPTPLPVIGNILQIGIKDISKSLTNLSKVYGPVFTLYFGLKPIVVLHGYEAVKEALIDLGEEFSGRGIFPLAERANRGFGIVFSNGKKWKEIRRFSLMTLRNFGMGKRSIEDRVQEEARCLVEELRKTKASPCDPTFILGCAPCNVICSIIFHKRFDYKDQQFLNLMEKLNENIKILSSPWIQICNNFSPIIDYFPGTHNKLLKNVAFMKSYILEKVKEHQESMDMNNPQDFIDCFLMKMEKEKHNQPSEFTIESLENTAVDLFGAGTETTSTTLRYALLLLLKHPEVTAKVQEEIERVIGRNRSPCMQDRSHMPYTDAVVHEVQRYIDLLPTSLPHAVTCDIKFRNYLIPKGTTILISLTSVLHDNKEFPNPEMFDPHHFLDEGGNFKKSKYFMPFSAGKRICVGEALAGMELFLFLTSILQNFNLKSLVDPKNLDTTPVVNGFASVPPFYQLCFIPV
Nuclear receptor subfamily 1 group I member 2 (Homo sapiens), sequence (O75469 whole entry, looked up): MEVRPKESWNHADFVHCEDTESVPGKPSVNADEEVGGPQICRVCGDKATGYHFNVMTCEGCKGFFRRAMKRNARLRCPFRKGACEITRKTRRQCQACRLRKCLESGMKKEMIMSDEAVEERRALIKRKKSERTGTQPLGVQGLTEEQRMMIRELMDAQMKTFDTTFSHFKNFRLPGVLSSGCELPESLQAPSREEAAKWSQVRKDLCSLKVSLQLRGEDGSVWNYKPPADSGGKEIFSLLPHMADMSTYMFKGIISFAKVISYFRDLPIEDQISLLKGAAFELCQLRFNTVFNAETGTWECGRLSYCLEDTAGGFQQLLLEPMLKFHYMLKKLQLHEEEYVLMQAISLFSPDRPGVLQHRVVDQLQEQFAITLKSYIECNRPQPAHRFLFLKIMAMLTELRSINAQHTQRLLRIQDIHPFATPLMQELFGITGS
Cytochrome P450 1A2 (Homo sapiens), sequence (P05177 whole entry, looked up): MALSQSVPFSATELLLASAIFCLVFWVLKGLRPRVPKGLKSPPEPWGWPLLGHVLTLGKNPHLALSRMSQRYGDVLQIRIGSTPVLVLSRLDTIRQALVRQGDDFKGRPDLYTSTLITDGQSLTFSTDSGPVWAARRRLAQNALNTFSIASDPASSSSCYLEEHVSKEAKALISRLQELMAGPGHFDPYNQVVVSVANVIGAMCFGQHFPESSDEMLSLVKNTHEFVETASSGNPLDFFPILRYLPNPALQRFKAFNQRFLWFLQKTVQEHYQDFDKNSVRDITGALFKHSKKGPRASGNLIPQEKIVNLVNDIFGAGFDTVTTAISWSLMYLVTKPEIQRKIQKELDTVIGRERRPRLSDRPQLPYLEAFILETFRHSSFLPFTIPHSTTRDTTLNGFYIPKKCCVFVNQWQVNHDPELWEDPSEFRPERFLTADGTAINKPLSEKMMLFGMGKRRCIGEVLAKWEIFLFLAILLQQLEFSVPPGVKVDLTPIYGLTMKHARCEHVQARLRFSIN
Nuclear receptor subfamily 1 group I member 2 (Rattus norvegicus), sequence (Q9R1A7 whole entry, looked up): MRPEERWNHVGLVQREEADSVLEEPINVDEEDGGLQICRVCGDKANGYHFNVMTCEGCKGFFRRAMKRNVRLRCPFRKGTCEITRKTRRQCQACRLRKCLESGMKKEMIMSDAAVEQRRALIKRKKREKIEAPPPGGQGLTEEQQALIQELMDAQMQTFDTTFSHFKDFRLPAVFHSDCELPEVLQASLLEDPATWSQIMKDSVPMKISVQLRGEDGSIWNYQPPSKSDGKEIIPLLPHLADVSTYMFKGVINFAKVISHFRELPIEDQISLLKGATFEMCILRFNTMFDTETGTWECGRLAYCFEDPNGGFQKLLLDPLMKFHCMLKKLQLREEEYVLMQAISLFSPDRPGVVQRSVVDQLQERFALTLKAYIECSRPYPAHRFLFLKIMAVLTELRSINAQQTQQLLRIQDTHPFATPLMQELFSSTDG

As for `O=C(O)c1c(Cl)ccc2cc(Cl)cnc12`, the compound was called inactive in assay [1], in assay [3] and in assay [4]. Besides, the Potency entry in assay [2], in assay [5], in assay [6], in assay [7], in assay [8] and in assay [9] was “inactive” in each case. Further, the Potency entry in assay [11] and in [12] was “inactive” each time. For the same compound, in assay [10], the Potency was 79.6 µM (active).
As to `O=c1[nH]c2ccccc2n1C1CCNCC1`, the compound was called inactive in [1], in assay [3] and in assay [4]. The Potency entry in assay [2], in assay [5], in assay [6], in assay [7], in assay [13] and in assay [8] was “inactive” in each case. Moreover, the Potency result in [11] and in assay [12] was “inactive” throughout. In assay [9], the Potency is 30.9 µM (active).
For the compound `ClC1=C(Cl)C2(Cl)C(CBr)CC1(Cl)C2(Cl)Cl` (configuration not stated), the call in assay [1] and in [4] was inactive. Also, the Potency result in [2], in [14], in assay [5], in assay [16], in assay [7] and in [13] was “inactive” in each case. In addition, the Potency entry in assay [8], in assay [9], in assay [17], in assay [10], in assay [18] and in assay [11] was “inactive” throughout. Besides, the Potency in [6] is 48.6 µM (active) and inactive. In assay [15], the max activation is 0.545% (inactive).
On to `CCCOC(=O)Cc1ccc(OCC(=O)N(CC)CC)c(OC)c1`, for which the outcome in assay [1], in [3] and in [4] was inactive. Besides, the Potency entry in [2], in assay [5], in assay [7], in assay [13], in [8] and in assay [9] was “inactive” in each case. Besides, the Potency entry in assay [17], in [10], in [18] and in [11] was “inactive” throughout. Besides, the Potency in assay [6] is 15 µM (active).
Turning to `CCOC1Oc2ccc(OS(C)(=O)=O)cc2C1(C)C` (configuration not stated), the compound was called inactive in [1], in assay [3] and in assay [4]. The Potency result in assay [2], in [5], in [7], in [8], in assay [11] and in [12] was “inactive” each time. For the same compound, the Potency in assay [6] is 21.5 µM (active); in assay [9] it was 35.3 µM (active); in assay [17], 3.96 µM (active); in assay [10], 22.3 µM (active); in [18], 35.3 µM (active).
On to `COc1ccccc1OC`, for which the compound was classed as inactive in assay [1], in [3] and in [4]. The Potency entry in assay [2], in assay [5], in assay [6], in assay [7], in [13] and in assay [8] was “inactive” each time. In addition, the Potency entry in [19], in [9], in assay [10], in assay [18], in assay [11] and in assay [12] was “inactive” throughout. In addition, the Potency in assay [17] is 79.6 µM (active).
Take `Cc1ccc(S(=O)(=O)N[C@@H](CCCCN)C(=O)CCl)cc1`: the compound was classed as inactive in assay [1], in [3] and in assay [4]. Besides, the Potency result in assay [2], in [5], in [6], in assay [16], in assay [7] and in assay [19] was “inactive” in each case. Moreover, the Potency entry in assay [10], in [18] and in assay [11] was “inactive” throughout. In addition, the max activation in [15] was -2.32% (inactive). Besides, the Potency in assay [9] was 17.4 µM (active); in assay [17], 38.9 µM (active).
As to `C=C(Cl)CCl`, the call in assay [1], in [3] and in assay [4] was inactive. Further, the Potency result in assay [2], in assay [5], in [6], in [7], in [13] and in [8] was “inactive” each time. In addition, the Potency result in [10], in assay [18], in assay [11] and in [12] was “inactive” each time.
